Values without a mark were called inactive.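 How the source made its calls: active = AUC reduced over 20% with Padj below 0.05 in at least 2 of 3 replicates; inactive = otherwise.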
Assays:
Assay in all cases: growth AUC relative to DMSO control (median of replicates) (fraction); higher = more growth (less inhibition), active = hit call of the paper
Details in all cases: 20 µM; 24 h
Akkermansia muciniphila = system: Akkermansia muciniphila
Summary of the method: (§1)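 OD600 was recorded every hour for 24 h in anaerobic monocultures of gut bacteria kept at 37 °C in mGAM, seeded at OD600 0.05 and given 20 µM compound in 1% DMSO. The area under each growth curve was scaled to the plate median of solvent-only wells, or to row and column medians for the industrial chemical plate. Before this step, the minimum OD was set to 0. Reported values are medians of three biological replicates run on separate days.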

Bacteroides caccae = system: Bacteroides caccae
Summary of the method: as §1

Bacteroides clarus = system: Bacteroides clarus
Summary of the method: as §1

Bacteroides dorei = system: Bacteroides dorei
Summary of the method: as §1

Bacteroides stercoris = system: Bacteroides stercoris
Summary of the method: as §1

[1] = system: Bacteroides thetaiotaomicron
Summary of the method: as §1

Bacteroides uniformis = system: Bacteroides uniformis
Summary of the method: as §1

[2] = system: Bifidobacterium longum subsp. longum
Summary of the method: as §1

Clostridium difficile = system: Clostridium difficile
Summary of the method: as §1

Collinsella aerofaciens = system: Collinsella aerofaciens
Summary of the method: as §1

Compound | growth AUC (Akkermansia muciniphila) | growth AUC (Bacteroides caccae) | growth AUC (Bacteroides clarus) | growth AUC (Bacteroides dorei) | growth AUC (Bacteroides stercoris) | growth AUC [1] | growth AUC (Bacteroides uniformis) | growth AUC [2] | growth AUC (Clostridium difficile) | growth AUC (Collinsella aerofaciens)
Clc1ccccc1Cl | 0.952 | 1.02 | 1.02 | 0.992 | 0.991 | 0.986 | 1.03 | 1.11 | 0.996 | 0.975
CCNc1nc(NC(C)C(C)C)nc(SC)n1 (stereo not given) | 0.961 | 1.01 | 0.962 | 1 | 1.04 | 0.915 | 0.972 | 0.965 | 1 | 1.05
O=C(O)CNCP(=O)(O)O | 1.07 | 1.06 | 0.999 | 0.981 | 1.08 | 1.02 | 0.977 | 1.05 | 1.06 | 0.997
CCCCN(CC)C(=O)SCCC | 0.957 | 1.01 | 1.01 | 0.972 | 1.11 | 0.979 | 0.976 | 0.983 | 1.03 | 0.982
C1=Cc2cccc3cccc1c23 | 1.01 | 1.02 | 0.996 | 1.02 | 1.03 | 1.01 | 1 | 0.946 | 1 | 0.995
O=[N+]([O-])c1cc(C(F)(F)F)c(Cl)c([N+](=O)[O-])c1Nc1ncc(C(F)(F)F)cc1Cl | 1.01 | 0.55 (active) | 0.322 (active) | 0.672 (active) | 0.00814 (active) | 0.0138 (active) | 0.0147 (active) | 0.705 (active) | 0.914 | 0.886
CNC(=O)Oc1ccccc1OC(CCl)OC (stereo not given) | 1.17 | 0.941 | 1.06 | 0.955 | 1.23 | 1.02 | 0.982 | 1.02 | 1.03 | 1.07
O=C1C=CC(=O)C=C1 | 0.97 | 0.991 | 0.992 | 1.01 | 1.02 | 1.01 | 1 | 1.01 | 0.997 | 0.992
O=[N+]([O-])c1ccc2ccc3cccc4ccc1c2c34 | 0.948 | 0.59 (active) | 0.783 (active) | 0.851 | 0.179 (active) | 0.737 (active) | 0.877 | 1.3 | 0.913 | 0.983
CC(C)(C)C(O)C(Oc1ccc(-c2ccccc2)cc1)n1cncn1 (mixture of isomers) | 1.01 | 0.919 | 0.874 | 0.926 | 1.11 | 0.938 | 0.899 | 0.847 | 0.924 | 0.995
CCOC(=O)COc1cc(-c2nn(C)c(OC(F)F)c2Cl)c(F)cc1Cl | 0.977 | 0.974 | 0.986 | 0.99 | 0.965 | 1.01 | 1.04 | 1.03 | 1.02 | 1.04
O=P(OC(CCl)CCl)(OC(CCl)CCl)OC(CCl)CCl | 1.09 | 0.845 | 0.999 | 0.87 | 1.3 | 0.947 | 0.868 | 1.05 | 0.9 | 0.948
Clc1cccc(Cl)c1Cl | 0.898 | 1.04 | 0.992 | 0.997 | 0.945 | 1.02 | 1.01 | 1.04 | 0.996 | 0.973
CP(=O)(O)CCC(N)C(=O)[O-].[NH4+] (stereo not given) | 1.08 | 1.04 | 1.03 | 0.977 | 1.2 | 1 | 1.02 | 1.02 | 1.01 | 1.02

Reference: the supplement of paper PMC12669032
